Assay in all cases: NCI-60 one-dose screen, 48 h (100 = growth as untreated, 0 = no growth, -100 = all killed)
Holding throughout (settings): 10 µM

For experiment [1], the system named is 786-0 renal.
Experiment [2] concerns MALME-3M melanoma.
Experiment [3] concerns MDA-MB-231 breast.
The subject of experiment [4] is SF-268 CNS.
The test system of experiment [5] is SF-295 CNS.
The subject of experiment [6] is UACC-257 melanoma.
For experiment [7], the system named is U251 CNS.
The test system of experiment [8] is PC-3 prostate.
In experiment [9] the test system is UACC-62 melanoma.
In experiment [10] the test system is SK-MEL-2 melanoma.
Experiment [11] deals with SN12C renal.
For experiment [12], the system named is UO-31 renal.
Experiment [13] deals with TK-10 renal.
Experiment [14] concerns ACHN renal.
The test system of experiment [15] is A498 renal.
Experiment [16] deals with OVCAR-5 ovarian.
The subject of experiment [17] is OVCAR-3 ovarian.
Experiment [18] concerns HS 578T breast.
The subject of experiment [19] is NCI/ADR-RES ovarian.
For experiment [20], the system named is BT-549 breast.

The structures appear in SMILES notation. This is part of a sample that, as a whole, favours compounds with a hit. Of some 83,000 tested, about 20% had one in any assay.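 Single-dose data. Exposure time 48 hours. Values below 10 considered active.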 Activity calls are given as the source filed them.

Among the data in PubChem BioAssay (NCI) are growth values, retold here.

On to `COc1cc(C2CC(c3ccc(Oc4ccc(Cl)cc4)cc3)=NN2c2nc(-c3ccc(Cl)cc3)c(C#N)c(N3CCOCC3)n2)cc(OC)c1OC` (stereo not given), for which the growth was 98.8% (inactive) in [1]; 106% (inactive) in [2]; 100% (inactive) in [3]; 104% (inactive) in experiment [4]; 107% (inactive) in experiment [5]; 101% (inactive) in experiment [6]. The growth in [7] is 102% (inactive); in experiment [8], 92% (inactive); in experiment [9], 91.2% (inactive); in experiment [10], 106% (inactive); in [11] it was 91.4% (inactive); in experiment [12], 79.2% (inactive). Also, the growth in experiment [13] was 96.1% (inactive); in experiment [14] it was 96.5% (inactive); in experiment [15], 114% (inactive); in experiment [16], 101% (inactive); in experiment [17], 117% (inactive); in [18], 104% (inactive). Also, the results for the growth in [19] and in experiment [20] were 98.9% (inactive) and 116% (inactive), respectively.
Take `O=C(CC(=O)Nc1ccc(Oc2ncnc3scc(Nc4n[nH]c(=S)s4)c23)cc1)Nc1ccc(Br)cc1`: the growth was 109% (inactive) in experiment [1]; 105% (inactive) in experiment [2]; 101% (inactive) in [3]; 98.7% (inactive) in [4]; 112% (inactive) in experiment [5]; 104% (inactive) in experiment [6]. Besides, the growth in experiment [7] was 103% (inactive); in [8] it was 99.9% (inactive); in experiment [9], 82.2% (inactive); in experiment [10], 98.8% (inactive); in experiment [11], 106% (inactive); in experiment [12] it was 85.1% (inactive). The growth is 146% (inactive) in experiment [13]; 106% (inactive) in experiment [14]; 121% (inactive) in experiment [15]; 106% (inactive) in [16]; 105% (inactive) in experiment [17]; 96.7% (inactive) in experiment [18]. Further, the growth in [19] is 103% (inactive); in experiment [20], 108% (inactive).
`Cc1cc(N=C2NC(=O)/C(=C/c3cc(C(C)(C)C)c(O)c(C(C)(C)C)c3)S2)n[nH]1`: the growth in experiment [1] is 12% (inactive); in experiment [2] it was 19.2% (inactive); in experiment [3], 22.8% (inactive); in experiment [4] it was 32.7% (inactive); in experiment [5], -0.721% (active); in experiment [6], 4.76% (active). In addition, the growth is 6.8% (active) in experiment [7]; 10.7% (inactive) in [8]; 8.86% (active) in [9]; -27.6% (active) in experiment [10]; 16.6% (inactive) in experiment [11]; 16.7% (inactive) in experiment [12]. For the same molecule, the growth in experiment [13] is -11.6% (active); in experiment [14], 14% (inactive); in experiment [15] it was -8.54% (active); in [16], 36.6% (inactive); in experiment [17], 9.43% (active); in experiment [18], -3.19% (active). The results for the growth in experiment [19] and in experiment [20] were 5.91% (active) and -1.78% (active), respectively.
For `O=C(Nc1ccc(OCC(=O)c2ccc(Cl)cc2)cc1)Nc1ccc(Cl)c(C(F)(F)F)c1`, the growth in experiment [1] was 26% (inactive); in experiment [2] it was 27.4% (inactive); in experiment [3], 48.1% (inactive); in [4], 46.5% (inactive); in [5], 27.5% (inactive); in [6], 19.8% (inactive). Also, the growth in [7] was 35.6% (inactive); in experiment [8], 7.67% (active); in experiment [9], 18.1% (inactive); in experiment [10] it was -35.4% (active); in experiment [11] it was 58% (inactive); in [12] it was 13.9% (inactive). In addition, the growth in experiment [13] was 71.9% (inactive); in experiment [14] it was 16.8% (inactive); in experiment [15] it was 0.685% (active); in [16], 61.2% (inactive); in experiment [17], 34% (inactive); in experiment [18] it was 18% (inactive). Further, the growth in experiment [19] was 57.6% (inactive); in experiment [20] it was 76% (inactive).
As for `CC(C)(C)c1cc(/C=C2\S/C(=N/c3ncn[nH]3)NC2=O)cc(C(C)(C)C)c1O`, the growth in [1] was 24.5% (inactive); in [2] it was 36.8% (inactive); in [3] it was 23.7% (inactive); in experiment [4], 23.3% (inactive); in experiment [5], 14.3% (inactive); in experiment [6] it was 17.5% (inactive). For the same molecule, the growth in experiment [7] is 2.45% (active); in experiment [8], 12.2% (inactive); in experiment [9], 1.85% (active); in [10], -7.9% (active); in experiment [11], 12.7% (inactive); in experiment [12], 15.1% (inactive). Further, the growth in [13] is 24% (inactive); in [14] it was 18.2% (inactive); in experiment [15], 32.8% (inactive); in [16], 32.8% (inactive); in experiment [17] it was 17.3% (inactive); in experiment [18], 11.8% (inactive). Moreover, the growth in experiment [19] is 5.61% (active); in [20], -2.05% (active).
For the molecule `COc1cccc(O)c1/C=C1\SCc2cc3c(OC)cccc3[o+]c21`, the growth is 105% (inactive) in [1]; 107% (inactive) in [2]; 102% (inactive) in experiment [3]; 103% (inactive) in experiment [4]; 99% (inactive) in [5]; 103% (inactive) in experiment [6]. Also, the growth in experiment [7] is 114% (inactive); in [8], 97.9% (inactive); in [9] it was 98.7% (inactive); in experiment [10], 110% (inactive); in experiment [11], 101% (inactive); in experiment [12], 65.5% (inactive). The growth is 111% (inactive) in experiment [13]; 104% (inactive) in experiment [14]; 141% (inactive) in experiment [15]; 105% (inactive) in experiment [16]; 108% (inactive) in experiment [17]; 111% (inactive) in experiment [18]. Also, the results for the growth in experiment [19] and in experiment [20] were 108% (inactive) and 111% (inactive), respectively.
Regarding `Cc1ccc2c(c1)C(=O)/C(=C/c1ccc([N+](=O)[O-])cc1)S2`, the growth in experiment [1] is 101% (inactive); in experiment [2] it was 97.8% (inactive); in experiment [3], 98.1% (inactive); in experiment [4] it was 96.4% (inactive); in experiment [5] it was 98.2% (inactive); in experiment [6], 101% (inactive). For the same molecule, the growth in experiment [7] was 77.8% (inactive); in experiment [8], 94.5% (inactive); in experiment [9], 73.2% (inactive); in experiment [10] it was 101% (inactive); in experiment [11], 93.4% (inactive); in experiment [12], 58.2% (inactive). In addition, the growth in experiment [13] is 135% (inactive); in [14] it was 102% (inactive); in [15], 114% (inactive); in [16], 82.9% (inactive); in experiment [17], 103% (inactive); in experiment [18], 86% (inactive). For the same molecule, the growth is 95.3% (inactive) in experiment [19] and 101% (inactive) in [20].
